Source: PubChem BioAssay
CBX7 AlphaScr – blocks human CBX7 binding to H3K27me3 peptide; O95931; AlphaScreen His6-CBX7 / biotin-H3K27me3 peptide binding; active compounds read low; normalised signal (fraction of DMSO) (test concentration not listed); 66,000 compounds, 1.1% hits; AID 1224903; in the data active means normalised signal below about 0.5
Target sequence (O95931 whole entry, looked up): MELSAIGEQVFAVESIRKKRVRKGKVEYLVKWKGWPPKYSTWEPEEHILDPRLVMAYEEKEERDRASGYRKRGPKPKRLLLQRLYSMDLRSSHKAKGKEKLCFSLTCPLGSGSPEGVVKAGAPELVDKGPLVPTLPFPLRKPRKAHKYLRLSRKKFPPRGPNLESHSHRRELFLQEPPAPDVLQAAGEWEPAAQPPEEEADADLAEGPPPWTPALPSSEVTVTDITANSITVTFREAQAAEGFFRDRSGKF
Of the large screens only hits and unclear results are named; the others gave an inactive call; ! = not confirmed by another sample. The entries come from a sample that favours hits as a whole.

Cc1ccc(-c2nnc(Nc3ccc(S(=O)(=O)Nc4nccs4)cc3)c3ccccc23)cc1	CBX7 AlphaScr 0.36
COc1ccc(-c2nnc(Nc3cccc(O)c3)c3ccccc23)cc1	CBX7 AlphaScr 0.43
CCc1ccc(-c2nc(CN3CCCC(C(=O)NCCC4=CCCCC4)C3)c(C)o2)cc1 (stereo unspecified)	none
COc1ccc(-c2noc(N(C)CC(=O)Nc3ccc(OC)cc3OC)n2)cc1	none
COc1ccc(-n2cnc3cc(NCc4nc5ccccc5n4C)ccc32)cc1	CBX7 AlphaScr 0.405
CC(C)(C)C(=O)Nc1nnc(Cc2ccc(Cl)cc2)s1	none
CCOc1cc(O)c(-c2n[nH]c(C)c2Oc2ccccc2)cc1CC	none
COc1ccc(C(=O)Nc2nnc(CC(C)C)s2)cc1	none
Cc1oc(-c2ccccc2F)nc1CN1CCC(C(=O)NC2CCC(C)CC2)CC1 (stereo unspecified)	none
O=C1CC(c2ccc(S(=O)(=O)NCCc3ccccc3)cc2)CN1 (stereo unspecified)	none
Cc1ccc(C)c(-c2csc(Nc3ccc(C)c(Cl)c3)n2)c1	CBX7 AlphaScr 0.374!
Cc1ccccc1Oc1cc([N+](=O)[O-])cc2c1C(=O)Nc1cc(Cl)ccc1O2	CBX7 AlphaScr 0.084
O=C1CCCC2=C1C(c1cccs1)CC(=O)N2c1ccc(C(F)(F)F)cc1 (stereo unspecified)	none
CCCCn1cnc2cc(NCc3cccc(OC)c3OC)ccc21	none
O=C(Nc1nc(-c2ccccn2)cs1)c1ccc(S(=O)(=O)N2CCCc3ccccc32)cc1	none
Clc1ccc(C(c2ccc(Cl)cc2)N2CCN(CCCc3c[nH]c4ccccc34)CC2)cc1	none
Cc1ccc(-c2noc(CCC(=O)Nc3cccnc3)n2)cc1	none
COc1ccccc1Nc1ncc(C(=O)N2CCN(C)CC2)c2ccccc12	none
Brc1ccc2nc(-c3ccccn3)c(Nc3ccc4c(c3)OCO4)n2c1	none
Cc1nc2sccn2c1-c1csc(Nc2ccc(Cl)cc2)n1	none
Oc1ccc(Nc2nc(-c3ccc(Cl)cc3)cs2)cc1	CBX7 AlphaScr 0.44
CCn1cnc2cc(NCc3ccc(Br)cc3)ccc21	none
CCCCCn1c(C(C)NC(=O)CC)nc2ccccc21 (stereo unspecified)	none
CCN1CCN(CCCNC(=O)C(C)n2ncc3ccccc32)CC1 (stereo unspecified)	none
CCC(C(=O)Nc1cccc(OC)c1)n1c(C(=O)OC)cc2ccsc21 (stereo unspecified)	none
CCN(CC)CCNC(=O)c1ccc2c(c1)N(Cc1ccc(F)cc1)C(=O)c1ccccc1S2=O (stereo unspecified)	none
Brc1ccc(NCc2nc3ccccc3n2CCOc2ccccc2)cc1	none
Cc1ccc(C(C)C)c(OCc2nc3ccccc3n2C(C)c2ccccc2)c1 (stereo unspecified)	none
Cc1ccc(CNC(=O)c2nc(-c3ccccc3C)oc2C)cc1	none
CCOC(=O)c1cnc2c(OC)cccc2c1N1CCC(Cc2ccccc2)CC1	CBX7 AlphaScr 0.422
Cc1ccc2c(c1)c(=O)c(S(=O)(=O)c1ccccc1)cn2CC(=O)Nc1ccccc1C	none
CCOC(=O)c1cnc2ccc(Br)cc2c1Nc1ccc2c(c1)OCCO2	none
Cc1ccn2c(NC3CCCCC3)c(-c3cccnc3)nc2c1	none
CCN1CCCC1CNC(=O)c1sc2ncn(CC(=O)N3CCCCC3C)c(=O)c2c1C (stereo unspecified)	none
CC1CN(S(=O)(=O)c2ccc(C(=O)Nc3nc(-c4ccncc4)cs3)cc2)CC(C)O1 (stereo unspecified)	none
Cc1ccc2c(c1)Oc1cc([N+](=O)[O-])cc(Oc3cccc(Cl)c3Cl)c1C(=O)N2	CBX7 AlphaScr 0.2
CC(=O)c1c(C)n(-c2ccccc2)c2ccc(OCC(O)CN3CCCCC3)cc12 (stereo unspecified)	none
Cc1cc2nc3scc(-c4ccc(Cl)cc4)n3c2cc1C	none
Cc1ccc(Nc2nc(-c3ccc(C)c(C)c3)cs2)cc1	CBX7 AlphaScr 0.45
Cc1ccc(-c2nnc(Nc3cccc(O)c3)c3ccccc23)cc1S(N)(=O)=O	none
CCCn1c(=N)n(CC(O)COc2ccc(OC)cc2)c2ccccc21 (stereo unspecified)	none
O=C1c2ccccc2C(=O)N1c1cccc(-c2csc(Nc3ccc(Oc4ccccc4)cc3)n2)c1	none
O=C(Nc1ccccc1C(=O)Nc1ccccn1)c1ccccc1	none
COc1cccc(Nc2nc(-c3ccc(F)cc3)cs2)c1	CBX7 AlphaScr 0.465
CCOC(=O)c1nnn(-c2nonc2N)c1CSc1cccc2cccnc12	none
COc1cc(-c2nc(-c3ccc(C)c(C)c3)c(-c3ccccc3)[nH]2)cc2c1OCO2	none
CCCn1c(CCCNC(=O)Cc2ccccc2)nc2ccccc21	none
COc1ccc(-c2nc(-c3ccc(C)cc3)[nH]c2-c2ccc(OC)cc2)cc1	none
COc1ccc(-n2cnc3cc(Nc4nnc(C)c5ccccc45)ccc32)cc1	none
Cc1cc(C)cc(OCC(O)CN2CCN(c3ccccc3)CC2)c1 (stereo unspecified)	none
COc1ccc(Oc2cc([N+](=O)[O-])cc3c2C(=O)Nc2cc(Cl)ccc2O3)cc1	CBX7 AlphaScr 0.42
COc1cc(OC)cc(C(=O)Nc2nc(-c3ccccn3)cs2)c1	CBX7 AlphaScr 0
CCCn1cnc2cc(NCc3cccc(OC)c3)ccc21	none
CN(CCCNC(=O)c1ccc2c(c1)N(Cc1c(F)cccc1Cl)C(=O)CS2)C1CCCCC1	none
CCOc1ccccc1CN(CCc1ccc2c(c1)OCO2)Cc1ccccn1	CBX7 AlphaScr 0.0692
Cc1c(C(=O)NC2CCCC2)oc2ccc(S(=O)(=O)N3CCCCCC3)cc12	none
Cc1ccc(C)c(N2CC(c3nc4ccccc4n3CCOc3ccccc3)CC2=O)c1 (stereo unspecified)	none
